In PubChem BioAssay AID504766 (The Scripps Research Institute Molecular Screening Center, 2011):
The whole screen tested about 340,000 compounds, of which about 3,400 (1%) were called active.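 The calls were made as follows: active = inhibition above the mean over all tested compounds plus 3 SD (cut at about 4.2% in these data); inactive = the rest.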 Only a selection was taken, and actives are over-represented in it overall.

Molecular target: Nuclear receptor subfamily 0 group B member 1 (Homo sapiens) (UniProt P51843)
Sequence (P51843 207-470 limits assumed): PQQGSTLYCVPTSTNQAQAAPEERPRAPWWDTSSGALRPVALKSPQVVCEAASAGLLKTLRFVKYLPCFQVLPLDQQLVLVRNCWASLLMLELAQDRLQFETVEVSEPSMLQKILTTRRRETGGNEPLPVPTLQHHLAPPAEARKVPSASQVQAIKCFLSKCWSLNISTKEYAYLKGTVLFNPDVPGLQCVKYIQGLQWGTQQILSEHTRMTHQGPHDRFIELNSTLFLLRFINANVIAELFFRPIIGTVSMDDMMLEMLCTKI
Assay: DAX1 (NR0B1) inhibitors, primary screen, cell-based, HEK293, Gal4-DAX1, luciferase luminescence (AID 504766);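 also: 0% = DAX1-transfected cells with DMSO and 100% = empty-vector control cells with DMSO; inhibition shows as a rise in luminescence from relieved DAX1 repression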
Conditions: HEK293 Gal4-DAX1 luciferase reporter, at 6.75 µM, stronger effect = higher value

inhibition, inactive:
O=C(CCc1ccc(S(=O)(=O)N2CCOCC2)cc1)NN=C1CCCCCCC1 0%, CSC1=NN(c2ccccc2)CN(c2ccccc2)N1C 0.33%, COc1ccc(-c2nnc(SC(C)C(=O)NC3CC3)o2)cc1 (configuration not stated) 1.85%, CCCCN(C(C)=O)c1ccc2c(c1)C1CC2CCN1Cc1ccccc1 (configuration not stated) 1.48%, Cc1cccc(C(=O)C(O)(c2ccccc2)C2CCCCC2=O)c1 (configuration not stated) 0.38%, O=Cc1cn(CCOc2ccc(F)cc2)c2ccccc12 -0.3%, COc1ccc(NC(=O)CN(C)C(=O)c2cc(C)oc2C)cc1 -0.29%, CC1(C)CC(=O)C=C(c2ccccc2CO)C1=O 0.81%, O=C(CN1CCCSc2ccccc21)N1CCN(S(=O)(=O)c2ccccc2)CC1 0.49%, CC(C)n1ncc2c(C(=O)N3CCN(Cc4cccs4)CC3)cc(C3CC3)nc21 -1.38%, Cc1c(NC(=O)CSCc2ccccc2)cccc1C(=O)O 0.3%, COc1ccc(-c2ccc3[nH]c4c(c3c2)CCN2C[C@H]3[C@H](C)ON(C)[C@H]3C[C@@H]42)cc1 -1.11%, CC(Sc1nnnn1C1CCCCC1)C(=O)O (configuration not stated) -0.46%, COc1ccc(/C=C2/CCCc3ccccc3C2=O)cc1 -1.11%, CC(NC(=O)C1CCC(CNc2c(N3CCOCC3)c(=O)c2=O)CC1)c1ccccc1 (configuration not stated) 0.2%, S=C(NN=Cc1ccccn1)Nc1ccccn1 -4.47%, COc1ccc(N(CC(=O)Nc2cccc3ccccc23)S(C)(=O)=O)c(OC)c1 -0.73%, N#Cc1c(NC(=O)CCCl)sc2c1CCCCC2 1.1%, O=C(Nc1ccc(Cl)cn1)c1ccccc1-c1ccccc1 1.12%, OCCC#Cc1ccc(CN2CCN(Cc3ccsc3)C(CCO)C2)cc1 (configuration not stated) 2.04%, CN(C)/C=C(/C(=O)c1ccccc1)S(=O)(=O)c1ccc(Cl)cc1 -0.08%, CCn1c(SCC(=O)N2CCCC2=O)nc2ccccc21 1.3%, CN(Cc1ccccc1)C(=O)c1ccc(COc2ccccc2)cc1 0.19%, CCc1ccc(C(=O)NN=C2CCCCCC2)s1 1.24%, O=C(OCc1ccccc1)N1CCC2CC1c1cc(N3CCN(S(=O)(=O)c4cc(Cl)cc(Cl)c4)CC3)ccc12 (configuration not stated) 1.86%, O=S1(=O)CCN(Cc2ccccc2Cl)CC1 0.98%, C[C@@H]1CN([C@@H](C)CO)C(=O)c2cc(Br)cnc2O[C@@H]1CN(C)C(=O)C1CCCCC1 1.82%, NC(=O)C1(Nc2ccc(-c3ccccc3)cc2)CCCC1 0.6%, CC(=O)NC(Cc1c[nH]c2ccccc12)C(=O)NCCc1ccccc1 (configuration not stated) 3.45%, O=C(COc1ccc(Br)cc1)OCC(=O)c1ccc[nH]1 -1.15%, Cc1cccc(OCC(=O)Nc2ccc(C(=O)O)cc2NC(=O)COc2cccc(C)c2)c1 0.91%, Fc1cccc(Cc2noc(CN3CCN(c4cnccn4)CC3)n2)c1 -1.08%, CC(=O)OCC(COC(C)=O)OC(C)=O -0.24%, COc1ccccc1CCNC(=O)c1cnccn1 0.75%, C[C@@H]1CN([C@H](C)CO)C(=O)c2cc(-c3ccc(F)cc3)cnc2O[C@H]1CN(C)C(=O)c1ccc(F)cc1 -1.22%, CCOc1ccc(NS(=O)(=O)c2ccc(C(=O)NCC3CCCO3)cc2)cc1 (configuration not stated) 0.78%, O=C(COc1ccccc1F)NNC(=O)c1cc(Br)ccc1Cl 0.63%, COc1ccc(NC(=O)COC(=O)C2COc3ccccc3O2)cc1 (configuration not stated) 0.47%, O=C(CCCN1C(=O)C(c2ccccc2)Oc2cccnc21)Nc1ccccc1Br (configuration not stated) 0.05%, Cc1cc(NC(=O)c2cc3ccccc3o2)no1 0.08%, CCCCCCNC(=O)O[C@]12C[C@@H](C(=O)OC)[C@@H](C(=O)OC)C[C@@]1(O)CN(S(=O)(=O)c1ccc(C)cc1)C2 0.26%, CCC1NC(=O)c2cccnc2-n2c1nc1ccc(C)cc1c2=O (configuration not stated) 0.22%, CCCC(=O)N1c2ccccc2NC2=C(C(=O)CCC2)C1c1ccc(F)cc1 (configuration not stated) -0.04%, CC1(C)CC(=O)NC=C(c2ccccc2)C1 -0.26%, COc1ccc(-c2cnc3c(c2)C(=O)N([C@H](C)CO)C[C@@H](C)[C@H](CN(C)Cc2ccccc2)O3)cc1 1.69%, C=CCOc1ccccc1/C=N/NC(=O)Cc1ccccc1 0.28%, O=C(CC12CC3CC(CC(C3)C1)C2)NCc1ccco1 -0.86%, C[C@@H]1CN([C@H](C)CO)C(=O)CCCn2cc(nn2)CO[C@H]1CN(C)S(C)(=O)=O 0.1%

inhibition, active:
COc1ccc(-n2nc(C(=O)NCC(=O)N3CCC(C(N)=O)CC3)c3ccccc3c2=O)cc1OC 5.14%, Cc1[nH]n(-c2ccccc2)c(=O)c1CCOC(=O)c1ccc(C(F)(F)F)cc1 5.49%, CNS(=O)(=O)c1ccc(NC(=O)C2CC(=O)N(c3ccc(Cl)cc3)C2)cc1 (configuration not stated) 4.35%, N#Cc1ccc(C2N=C(c3ccccc3)NO2)cc1 (configuration not stated) 4.58%, O=C(c1ccc(F)cc1)n1c(=S)nc2ccccn21 5.47%, CC(C)(C)NC(=O)NCc1ccco1 4.44%, COc1ccc(OC)c(-n2c(-c3ccn[nH]3)n[nH]c2=S)c1 4.83%, O=C(CNC(=O)c1cc(=O)[nH]c2ccccc12)Nc1ccc(F)c(F)c1 7.53%, COc1cccc(NC(=S)NC(=O)c2c(Cl)c(C)nn2C)c1 4.28%
